# Columns and labels:
# Assay in all cases: yeast three-hybrid, YBZ-1, SC-Leu-His + 0.5 mM 3-AT, 4 days
# Details in all cases: tags: N-Gal4 AD-HA kept; label: inside an RPR1-promoter hybrid RNA with tandem MS2 sites; ssRNA
# PUM1 PUF domain R2-AWS = PUM1 PUF domain R2-AWS (Homo sapiens, UniProt Q14671 828-1176, N899A;Y900W;Q903S)
# How it was run: (§1)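 Pumilio-1 PUF domain libraries, randomized (NNK) at the three base-contacting residues of each repeat, were co-expressed with matching RNA elements from a centromeric plasmid in strain YBZ-1 (LexA–MS2 coat fusion, HIS3 reporter). Transformants were plated on SC-Leu (input) and SC-Leu-His + 0.5 mM 3-AT (selection) for four days, and repeat regions were PCR-amplified and Illumina-sequenced. The interaction score is the log2 change in variant frequency from input to selection, with pseudocount 1 where absent.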
# PUM1 PUF domain R6-VFL = target: T1, PUM1 PUF domain R6-VFL (Homo sapiens, UniProt Q14671 828-1176, N1043V;Y1044F;Q1047L)
# T1 sequence: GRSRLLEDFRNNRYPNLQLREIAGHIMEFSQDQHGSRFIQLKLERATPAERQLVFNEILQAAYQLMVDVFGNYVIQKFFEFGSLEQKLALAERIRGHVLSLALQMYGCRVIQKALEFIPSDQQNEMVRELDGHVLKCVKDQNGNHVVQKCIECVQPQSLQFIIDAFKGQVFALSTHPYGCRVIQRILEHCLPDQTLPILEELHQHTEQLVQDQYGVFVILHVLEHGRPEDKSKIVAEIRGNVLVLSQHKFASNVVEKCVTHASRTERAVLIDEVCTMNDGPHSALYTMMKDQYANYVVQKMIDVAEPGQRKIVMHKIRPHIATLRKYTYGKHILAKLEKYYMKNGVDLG
# How it was run: as §1
# PUM1 PUF domain R8-IYW = PUM1 PUF domain R8-IYW (Homo sapiens, UniProt Q14671 828-1176, N1122I;Q1126W)
# How it was run: as §1
sequence,measurement,setting,value
GGCUAGAACUAGUGGAUCCCCCGGCGCCCGGCGGCUCGAGCCCGGGUAAGUGUAAAAAGUCUGCAUGCCGCCGGGCGCCAUGCCUGCAGGUCGACUCUAGAAAACAUG,binding signal,PUM1 PUF domain R2-AWS,4.37 log2 enrichment (interaction score)
GGCUAGAACUAGUGGAUCCCCCGGCGCCCGGCGGCUCGAGCCCGGGUAAGUGAAAAUAGUCUGCAUGCCGCCGGGCGCCAUGCCUGCAGGUCGACUCUAGAAAACAUG,binding signal,PUM1 PUF domain R6-VFL,7.04 log2 enrichment (interaction score)
GGCUAGAACUAGUGGAUCCCCCGGCGCCCGGCGGCUCGAGCCCGGGUAAGCGUAAAUAGUCUGCAUGCCGCCGGGCGCCAUGCCUGCAGGUCGACUCUAGAAAACAUG,binding signal,PUM1 PUF domain R8-IYW,2.87 log2 enrichment (interaction score)

# From article PMC8384837, “Expanding the binding specificity for RNA recognition by a PUF domain”
